Reference: PubChem BioAssay (NCI)
The panel holds about 83,000 compounds, 20% with a hit somewhere; the sample as a whole holds those more often.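 Negative percent growth values reflect cell death: -40 means 40% of the cells present at the start died, and -100 means all died.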 Values without a mark were called inactive. Activity calls are given as the source filed them. How the source made its calls: active means growth percent below 10; inactive means the rest.

What was measured:
Test in all cases: NCI-60 one-dose screen, 48 h (100 = growth as untreated, 0 = no growth, -100 = all killed)
Settings in all cases: 10 µM unless noted
NCI-H23 lung = tested on: NCI-H23 lung
NCI-H226 lung = tested on: NCI-H226 lung
NCI-H322M lung = tested on: NCI-H322M lung
HOP-62 NSCLC = tested on: HOP-62 NSCLC
NCI-H460 lung = tested on: NCI-H460 lung
HOP-92 NSCLC = tested on: HOP-92 NSCLC
NCI-H522 lung = tested on: NCI-H522 lung
A549/ATCC NSCLC = tested on: A549/ATCC NSCLC
786-0 renal = tested on: 786-0 renal
COLO 205 colon = tested on: COLO 205 colon

| Structure (SMILES) | growth (NCI-H23 lung) | growth (NCI-H226 lung) | growth (NCI-H322M lung) | growth (HOP-62 NSCLC) | growth (NCI-H460 lung) | growth (HOP-92 NSCLC) | growth (NCI-H522 lung) | growth (A549/ATCC NSCLC) | growth (786-0 renal) | growth (COLO 205 colon) |
| --- | --- | --- | --- | --- | --- | --- | --- | --- | --- | --- |
| O=c1c2ccccc2sc2c(NCCCNCCO)nc3ccccc3c12 | 50% | 44.4% | 65.8% | 36.5% | -33.5% (active) | -1.63% (active) | 20.9% | 25.9% | 41.3% | -78.9% (active) |
| CCN(CC)CCNC(=O)c1c(C)[nH]c(/C=C2\C(=O)Nc3cc(NC(=O)NC(=O)c4ccc(OC)cc4F)ccc32)c1C | 103% | 108% | 105% | 109% | 83.7% | 94.9% | 104% | 85.3% | -55.6% (active) | 94.7% |
| Cc1cc(O[C@@H]2O[C@@H](C)[C@H](O)[C@@H](O)[C@H]2O)c2c3c(c(O[C@@H]4O[C@@H](C)[C@H](O)[C@@H](O)[C@H]4O)cc2c1)C(=O)c1c(O)cccc1C3=O | 95.4% | 52.1% | 95.4% | 77.4% | 84.8% | 76.1% | 64.8% | 76.8% | 24.4% | 94.5% |
| Cc1cc2c(cc1C)N(C(=O)CCl)CCN2C(=O)CCl | -57.1% (active) | -19.3% (active) | 10.2% | -46.7% (active) | -54.7% (active) | -72.5% (active) | -82.5% (active) | -29.4% (active) | -24.8% (active) | -41.7% (active) |
| CN[C@@H](CCCNC(N)=NC/C=C(/C)CCC=C(C)C)C(=O)N(C)[C@@H](CCCNC(N)=NCC=C(C)C)C(=O)N[C@H](C)[C@H](OS(=O)(=O)O)c1ccc(OS(=O)(=O)O)c(COS(=O)(=O)O)c1 | 99.9% | 89.1% | 102% | 102% | 110% | 100% | 83.9% | 89.7% | 97.1% | 108% |
| CCC(N)(C(=O)O)c1ccc(F)cc1 (stereo not given) | 102% | 106% | 113% | 104% | 106% | 93.9% | 90.2% | 81.5% | 99.9% | 105% |
| Oc1ccc(O)c(-[n+]2ccccc2)c1 | 99.4% | 93% | 109% | 94.2% | 105% | 92.6% | 82.7% | 83.8% | 95.3% | 112% |
| CCN(CC)CCC(C(=O)O)(c1ccccc1)c1ccccc1 | 95.3% | 106% | 103% | 86.5% | 105% | 101% | 89.7% | 110% | 96.4% | 101% |
| S=c1n(CNc2ccc(Cl)nn2)nc(-c2cc(Cl)cc(Cl)c2Cl)n1/N=C/c1ccc(Cl)cc1 | 88.5% | 96.1% | 74.9% | 81.6% | 110% | 34.3% | 72.2% | 138% | 81.9% | 132% |
| S=c1ssnc1-c1ccccn1 | 44.5% | 61.4% | 66.5% | 47.7% | 6.05% (active) | -4.36% (active) | -29.3% (active) | 57.7% | 18.1% | 43% |
| O=C1CCC(=O)N1C1CCCCC1 | 93% | 97.1% | 81.5% | 93.3% | 104% | 102% | 103% | 115% | 106% | 101% |
| CC1(C)Cc2c(Br)c(Br)c(Br)c(OCC(O)CN3CCN(c4ccccn4)CC3)c2O1 (stereo not given) | 80.9% | 91.7% | 57.6% | 102% | 88% | -5.32% (active) | 60.9% | 80.4% | 31.3% | 114% |
| COC(=O)c1ccc(NC(N)=NCC(C)(C)COc2ccc(C(F)(F)F)cc2)nc1 | 33.6% | 50.7% | 65.9% | 76.6% | 38.8% | 47.1% | 37.2% | 56.1% | 70.9% | -76.7% (active) |
| O=C(Nc1ccc(F)cc1)Nc1ccc(Br)c(C(F)(F)F)c1 | -7.43% (active) | -6.87% (active) | 22% | 23.2% | 4.62% (active) | -13.3% (active) | -16.9% (active) | 10.2% | 13.6% | -27.3% (active) |
| CCOC(=O)C1=C(N)Oc2cc(OC)ccc2C1c1ccc(F)c(F)c1 (stereo not given) | 45.1% | 68% | 46.8% | 37.7% | 16.8% | 73.6% | -6.42% (active) | 42.1% | 33.1% | 25.2% |
| O=C(Nc1ccc(-n2ccc3c(NC(=O)c4ccccc4)ncnc32)cc1)c1ccc(Cl)c(C(F)(F)F)c1 | 56.5% | 32.3% | 44.1% | 45.6% | -30.5% (active) | 89.4% | 11.3% | -40.8% (active) | 54.9% | 33.3% |
| COc1ccc(/C=C/C(=O)c2ccc(Oc3ncnc4ccccc34)cc2)cc1OC | 81.9% | 80.2% | 76.1% | 87.7% | 88.4% | 84.6% | 53.5% | 59.2% | 82.4% | 85.4% |
| CN(C)CCNc1nc2ccccc2c2c(=O)c3ccccc3sc12 | 31.8% | 36.5% | 43.1% | 21.7% | 1.33% (active) | 4.02% (active) | 14.4% | 13.2% | 28.6% | -79.6% (active) |
| Clc1ccc2c(c1)nnn1c3ncccc3c(Br)c21 | 81.1% | 90.1% | 88.5% | 63.7% | 78.6% | 42.9% | 67.8% | 89.6% | 56.6% | 88.9% |
| O=C(COc1ccc(Cl)cc1)N1CCN(Cc2ccc3c(c2)OCO3)CC1 | 89.8% | 101% | 105% | 101% | 107% | 81.1% | 93.8% | 96.3% | 101% | 96.1% |
| CNCCCOc1c(Br)cc(CCNC(=O)/C(Cc2cc(Br)c(OC)c(Br)c2)=N/O)cc1Br | -20.9% (active) | 75.1% | 21% | -7.84% (active) | -44.7% (active) | -6.24% (active) | -64% (active) | -16.7% (active) | -80.8% (active) | -72% (active) |
| CCN(CC)CC(=O)Nc1c(C)cccc1C | 106% | 92.9% | 90.2% | 106% | 112% | 104% | 101% | 104% | 95.4% | 115% |
| COc1cc2ncnc(Oc3ccc(NC(=O)Nc4ccc(CN5CCOCC5)c(C(F)(F)F)c4)c4ccccc34)c2cc1OC | 16.8% | 1.53% (active) | 19.3% | 66.8% | 25.4% | -2.3% (active) | 19.8% | 23.1% | 37.1% | 13.4% |
| Clc1ccc(CN2COc3c(ccc4cccnc34)C2)cc1Cl | 13.5% | -11.5% (active) | 12.3% | -2.68% (active) | -26.2% (active) | -9.87% (active) | -56.7% (active) | -4.93% (active) | -63.3% (active) | 12% |
| CC1OC(n2c3ccccc3c3c4c(c5c6ccccc6[nH]c5c32)C(=O)N(CCN[C@@H]2CCC[C@H]2N)C4=O)CC(O)C1O (stereo not given in full) | 13.2% | 17.4% | 25.4% | 5.12% (active) | -62% (active) | 72% | -9.89% (active) | 14.1% | 32.2% | 1.5% (active) |
| COc1cccc(C2CC(c3cc(OC)c(OC)c(OC)c3)=NN2)c1 (stereo not given) | 89.6% | 91.7% | 99.6% | 83% | 93.7% | 80% | 80.3% | 84.4% | 86.9% | 106% |
| O=C(NOC1OC(CO)C(O)C(O)C1O)Nc1ccccc1 (stereo not given) | 104% | 90.5% | 101% | 93.2% | 103% | 91.1% | 84.9% | 106% | 107% | 95.8% |
